Laboratory results reported in PubChem BioAssay (NCI).
Compounds without any hit were thinned out: in the full panel of roughly 83,000, 20% have a hit.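 Plates (96-well) were seeded with cells, treated with compound at one concentration, and incubated for 48 hours before percent growth was determined.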 The source made the active and inactive calls. The calls were made as follows: active = growth percent below 10; inactive = the rest.

Experiments:
Assay in all cases: NCI-60 one-dose screen, 48 h (100 = growth as untreated, 0 = no growth, -100 = all killed)
Details in all cases: 10 µM unless noted
[1] = test system: NCI-H23 lung
[2] = test system: NCI-H226 lung
[3] = test system: NCI-H322M lung
[4] = test system: HOP-62 NSCLC
[5] = test system: NCI-H460 lung
[6] = test system: NCI-H522 lung
[7] = test system: A549/ATCC NSCLC
[8] = test system: 786-0 renal
[9] = test system: COLO 205 colon

Measured: growth

Cc1ccc(-c2nc(Nc3ccccc3S(N)(=O)=O)c3ccccc3n2)cc1
inactive: [1] 68.2% | [2] 59.1% | [3] 80.2% | [4] 86.8% | [5] 70.2% | [6] 81.4% | [7] 71% | [8] 32.1% | [9] 98.7%

CCCSc1nc(NCCc2c[nH]c3ccccc23)c(C#N)c(-c2ccc(F)cc2)n1
inactive: [1] 80.6% | [2] 32.5% | [3] 82.9% | [4] 40.4% | [5] 14.1% | [6] 61.3% | [7] 58.6% | [8] 62.4% | [9] 44%

Cc1cc(=O)oc2cc(OCCOc3ccc(/C=C/C(=O)Nc4ccccc4N)cc3)ccc12
inactive: [1] 46.5% | [2] 24.8% | [3] 63% | [4] 24.1% | [5] 19.5% | [7] 30.3% | [8] 23.4%
active: [6] 3.88% | [9] -24.8%

CN(C)c1nc(NCCNS(=O)(=O)c2ccc(C(=O)/C=C/c3ccc(Cl)cc3)cc2)nc(Nc2ccc(F)cc2)n1
active: [1] -38.6% | [2] -53.3% | [3] 6.91% | [5] -67.9% | [6] -87.4% | [7] -23.5% | [8] -86% | [9] -82.9%
inactive: [4] 15.4%

Cn1cc(-c2cc3nc(-c4cn(C)c5ncccc45)cc(N)n3n2)c2cc(Cl)ccc21
active: [1] -66.6% | [2] 1.56% | [3] -19.8% | [4] -94.2% | [5] -70% | [6] -85.1% | [7] -4.13% | [8] -90.4% | [9] -93.7%

C=C1CCC2C3(C)COC(c4ccccc4)OC3CCC2(C)C1CC(NCc1ccccc1)C1=CCOC1=O (stereo not drawn)
inactive: [1] 80.8% | [2] 63.6% | [3] 90.8% | [4] 85.1% | [5] 97% | [6] 77.6% | [7] 75.9% | [8] 79.3% | [9] 88.3%

CN(C)c1nc(NCCNS(=O)(=O)c2ccc(C3=Nc4c(N)nc(N)nc4NC(c4ccccc4)C3)cc2)nc(Nc2ccc(F)cc2)n1 (stereo not drawn)
inactive: [1] 58.6% | [2] 52.8% | [3] 58.4% | [4] 81.1% | [5] 25.9% | [6] 43.1% | [7] 56.4% | [8] 29.7% | [9] 44%

COc1ccc2c(c1)c(-c1cc3nc(-c4cn(C)c5ncccc45)cc(N)n3n1)cn2C
active: [1] 0.244% | [2] -16.6% | [3] -8.29% | [4] -25.8% | [5] -25.5% | [6] -78.4% | [7] -30.6% | [8] -92% | [9] -74.1%

Cc1cc2nc3c4ccccc4n(CC4=NCCN4)c3nc2cc1C
active: [1] -56% | [4] -72.5% | [5] -84.1% | [6] 2.32% | [7] -85.2% | [8] -97%
inactive: [2] 23.9% | [3] 22.3% | [9] 43.8%

O=C(CN1C(=O)/C(=C/c2ccccc2Cl)SC1=S)N1CCOCC1
active: [6] -74.8%
inactive: [1] 98% | [2] 77.9% | [3] 95.3% | [4] 116% | [5] 107% | [7] 97.8% | [8] 80.4% | [9] 100%

C=C1CC[C@@H]2[C@]3(C)COC(c4cn[nH]c4-c4ccc(Br)cc4)O[C@@H]3CC[C@@]2(C)[C@@H]1C/C=C1/C(=O)OCC1O (stereo partly drawn)
inactive: [3] 32%
active: [1] -86.1% | [2] -83.3% | [4] -46.1% | [5] -82.3% | [6] -57.5% | [7] -30.5% | [8] -95.5% | [9] -54.6%

CC12CC[C@@H]3[C@]4(C)COC(c5cn[nH]c5-c5cccc(Br)c5)O[C@@H]4CC[C@@]3(C)[C@@H]1CC(C1=CCOC1=O)O2 (stereo partly drawn)
inactive: [1] 38% | [2] 37.8% | [3] 48.6% | [4] 70.3% | [5] 23.7% | [6] 24.9% | [7] 25% | [8] 53.1% | [9] 10.5%

CCCCn1c(O)c(N=Nc2nc(-c3cc4ccccc4oc3=O)cs2)c2cc(Br)ccc21
inactive: [1] 98.3% | [2] 99.2% | [3] 102% | [4] 110% | [5] 114% | [6] 101% | [7] 97.8% | [8] 106% | [9] 140%

Cc1ncsc1-c1ccc(CNC(=O)[C@@H]2C[C@@H](O)CN2C(=O)[C@@H](NC(=O)C2(F)CC2)C(C)(C)C)c(OCCOCCOCCOCCOc2nc(Nc3cc(S(C)(=O)=O)ccc3N[C@@H](c3cccc4c3OC(F)(F)O4)c3ncccc3Cl)nc(N3CCNCC3)n2)c1
inactive: [1] 85.3% | [2] 71.5% | [3] 82.3% | [4] 90.6% | [5] 87.3% | [6] 100% | [7] 103% | [8] 97.7% | [9] 89.8%

Cc1ccc(S(=O)(=O)c2nc(S(=O)(=O)c3ccc(C)cc3)c(N3CCN(C)CC3)s2)cc1
inactive: [1] 56% | [2] 67.3% | [3] 67.3% | [4] 99.9% | [5] 40.1% | [6] 15.2% | [7] 59.5% | [8] 47.5% | [9] 78%

COc1ccc2c(c1)c(-c1cc3nc(-c4cn(C)c5ncc(Br)cc45)cc(N)n3n1)cn2C
active: [1] -36.8% | [2] 0.447% | [3] -39.8% | [4] -21.1% | [5] -35.4% | [6] -72.1% | [7] -4.96% | [8] -94.8% | [9] -74.6%

COc1ccc(/C=C/c2n(Cc3ccc4ccccc4c3)c3ccccc3[n+]2Cc2ccc3ccccc3c2)cc1
active: [1] -92.2% | [2] -45% | [3] -96.2% | [4] -76.4% | [5] -85.6% | [6] -91% | [7] -88.5% | [8] -85.7% | [9] -86.8%

O=c1oc2ccc(Br)cc2cc1C1=CSc2nc3sc4c(c3c(=O)n2N=C1)CCCC4
inactive: [1] 96.6% | [2] 92.5% | [3] 96.6% | [4] 80.6% | [5] 102% | [6] 88.5% | [7] 105% | [8] 120% | [9] 105%

COc1cccc(COc2ccc(NC(=O)Nc3ccc(Cl)c(C(F)(F)F)c3)cc2)c1
inactive: [1] 21.1% | [2] 43.2% | [3] 16.3% | [4] 34.3% | [5] 17.5% | [6] 22.1% | [7] 16% | [8] 34.5% | [9] 46.2%

Cc1occc1C(=O)NN1C(=O)/C(=C/C=C/c2ccc([N+](=O)[O-])o2)SC1=S
inactive: [3] 66.8%
active: [1] -84.1% | [2] -18.3% | [4] -9.58% | [5] -51.6% | [6] -91.5% | [7] 6.62% | [8] -69.7% | [9] -75.3%

O=C(O)Cn1c(O)c(/C=C2/C=c3cc4c(cc3=NC2=O)OCCO4)sc1=S
inactive: [1] 97.7% | [2] 103% | [3] 101% | [4] 105% | [5] 118% | [6] 103% | [7] 114% | [8] 108% | [9] 119%

CN(C)CCCNC(=O)c1cc(NC(=O)c2cc(NC(=O)c3ccc(C#Cc4ccccc4)cc3)cn2C)cn1C
inactive: [3] 38.9%
active: [1] -42.7% | [2] 4.56% | [4] 8.16% | [5] -28.9% | [6] -95.3% | [7] -14.8% | [8] -86.9% | [9] -74.9%

CN(C)c1nc(NCCNS(=O)(=O)c2ccc(C3=Nc4c(N)nc(N)nc4NC(c4ccc(Cl)cc4)C3)cc2)nc(Nc2ccc(F)cc2)n1 (stereo not drawn)
active: [9] 3.23%
inactive: [1] 50.8% | [2] 54.7% | [3] 66% | [4] 80.3% | [5] 19.4% | [6] 40.1% | [7] 62.7% | [8] 24.3%

c1ccc(-c2csc(Nc3cccc(Nc4nc(-c5ccccc5)cs4)c3)n2)cc1
inactive: [1] 36.8% | [2] 66.2% | [3] 58.1% | [4] 73% | [5] 26.9% | [6] 11.4% | [7] 44.2% | [8] 50.4% | [9] 83.5%

Cn1cc(-c2cc(N)n3nc(-c4cn(C)c5ncccc45)cc3n2)c2cccnc21
active: [1] -33.1%
inactive: [2] 86.5% | [3] 104% | [4] 86.1% | [5] 79.5% | [6] 77% | [7] 51.9% | [8] 81.9% | [9] 43.7%

CCCCCCCCc1ccc(C(=O)Nc2cccc(P(=O)(O)O)c2)cc1
inactive: [1] 96.7% | [2] 97.4% | [3] 103% | [4] 111% | [5] 107% | [6] 112% | [7] 99.9% | [8] 104% | [9] 113%

CN(C)c1nc(NCCNS(=O)(=O)c2ccc(C3=Nc4c(N)nc(N)nc4NC(c4ccc(C(F)(F)F)cc4)C3)cc2)nc(Nc2ccc(F)cc2)n1 (stereo not drawn)
inactive: [1] 31.5% | [2] 24.3% | [3] 46.7% | [4] 56.1% | [7] 45.8%
active: [5] -7.38% | [6] 5.71% | [8] -35.4% | [9] -83.5%
